AGP1 TOR yeast = modulators of TOR pathway AGP1-GFP in S. cerevisiae | S. cerevisiae AGP1-GFP multiplex flow cytometry, 3 h; GFP as percent of DMSO wells | GFP response vs DMSO, % at 10 µM | actives 0.02% (n = 320,000);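 active = GFP response relative to DMSO above a set limit, near screen average plus 3 SD, cut at about 150% in these data; inconclusive = fewer than 70 cells counted for the yeast strain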;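 also: median GFP channel fluorescence of the gated AGP1 strain per well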
LAP4-GFP MLPCN = alters LAP4-GFP fluorescence in TOR pathway yeast screen. S. cerevisiae LAP4-GFP multiplex, flow cytometry GFP, 3 h; median GFP as percent of DMSO wells. GFP response vs DMSO, % at 10 µM. actives 0.34% (n = 320,000). AID 2023;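 active = GFP response vs DMSO above a set limit, about the screen mean plus 3 SD, cut at about 150% in these data; inconclusive = under 70 cell events counted for the yeast strain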
MEP2-GFP yeast = yeast TOR pathway MEP2-GFP modulation | actives 0.51% (n = 330,000) | GFP response vs DMSO, % at 10 µM | S. cerevisiae MEP2-GFP strain, flow cytometry GFP, 3 h; 100% = DMSO control level;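 active = GFP response versus DMSO above a set limit, roughly screen mean plus 3 SD, cut at about 180% in these data; inconclusive = fewer than 70 cells counted for a yeast strain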;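 also: median GFP fluorescence of the barcode-gated MEP2-GFP cells per well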
CIT2-GFP yeast = modulators of TOR pathway CIT2-GFP in S. cerevisiae | S. cerevisiae CIT2-GFP strain, flow cytometry, 3 h; 100 means same as DMSO wells | AID 2029 | GFP response vs DMSO, % at 10 µM | actives 0.065% (n = 320,000);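 active = GFP response relative to DMSO above a set limit, near the screen mean plus 3 SD, cut at about 150% in these data; inconclusive = Fewer than 70 cells measured for a yeast strain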;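 also: ratio of well median GFP fluorescence to mean of DMSO wells on the plate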
RPL19A TOR yeast = alters RPL19A-GFP fluorescence in TOR pathway yeast screen; percent response vs DMSO, % at 10 µM; S. cerevisiae RPL19A-GFP strain, flow cytometry, 3 h; stronger effect = lower value; actives 0.3% (n = 330,000);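 active = percent response vs DMSO below 50%; inconclusive = fewer than 70 events counted for the yeast strain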;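 also: median channel GFP fluorescence of the barcoded RPL19A-GFP strain; lower means less RPL19A-GFP as with rapamycin TOR inhibition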
Large screens that a line does not name were inactive; [ ] = dose if it differs, or a comment. A selection: hits, their analogues and other compounds. The true share with any hit is near 0.92%.

CCN(CC)CCCN(C(=O)c1cccc(C)c1)c1nc(-c2ccc(OC)cc2)cs1	none
C[n+]1cccc2c(Br)ccc([O-])c21	none
COc1ccc(/C=C2\Sc3ccc(C(=O)N4CCc5ccccc5C4)cc3N(C)C2=O)cc1	MEP2-GFP yeast 217.9
CC12CCC(C(=O)N3CCc4ccccc43)(CC1=O)C2(C)C (stereo not given)	MEP2-GFP yeast 282[may fluoresce violet], CIT2-GFP yeast inconclusive (no result: RPL19A TOR yeast)
Cc1ccc2c(c1)N(C(=O)CCC(=O)N1CCC(C(N)=O)CC1)CCO2	none
Cc1cc(-c2csc(NC(=O)c3cc4ccccc4o3)n2)c(C)n1C	none
Cc1cc(C(=O)NNC(=O)c2c(-c3c(Cl)cccc3Cl)noc2C)no1	CIT2-GFP yeast 150[may fluoresce green]
Cn1ccsc1=NC(=O)c1ccc([N+](=O)[O-])o1	MEP2-GFP yeast 241[may fluoresce violet], CIT2-GFP yeast inconclusive
O=C(CSc1nnc(COc2ccc(Cl)cc2)o1)NC1CC2CCC1C2 (stereo not given)	MEP2-GFP yeast 253[may fluoresce violet], CIT2-GFP yeast inconclusive
COCCCn1c(O)c(/C=C2\N=C(C#N)C(=Nc3ccc(C)cc3)O2)sc1=S	AGP1 TOR yeast inconclusive, MEP2-GFP yeast 756.0[may fluoresce violet], CIT2-GFP yeast inconclusive, RPL19A TOR yeast 40.6[may fluoresce violet]
Clc1cnc(N/N=C/c2ccco2)c(Cl)c1	none
CCN1CCN(C(=O)c2ccc(Cl)c(S(=O)(=O)N(C)c3ccccc3)c2)CC1	none
O=C(N/C(=C/c1ccccc1Cl)C(=O)N1CCCCC1)c1ccco1	none
CC1CC(=O)Nc2ccccc2N1C(=O)CSc1nnnn1C (stereo not given)	none
COc1ccc(CCC(=O)N2CCCc3ccccc32)cc1	AGP1 TOR yeast inconclusive, MEP2-GFP yeast 649[may fluoresce violet], CIT2-GFP yeast inconclusive
N=c1c(C(=O)NCc2ccco2)cc2c(=O)n3ccccc3nc2n1CCc1ccccc1	MEP2-GFP yeast 325, RPL19A TOR yeast 48
CC1NC(=O)N(C)C2NC(=O)N(C)C(c3ccccc3)C12 (stereo not given)	AGP1 TOR yeast inconclusive, MEP2-GFP yeast 363[may fluoresce violet], CIT2-GFP yeast inconclusive, RPL19A TOR yeast 46[may fluoresce violet]
Cn1c(=O)c2c(ncn2CC(=O)Nc2nc(-c3ccccc3Cl)cs2)n(C)c1=O	AGP1 TOR yeast inconclusive, MEP2-GFP yeast 210[may fluoresce violet], CIT2-GFP yeast inconclusive, RPL19A TOR yeast 13[may fluoresce violet]
Cc1cccn2c(=O)c3cc(C(=O)NCCc4ccccc4)c(=N)n(CCCn4ccnc4)c3nc12	MEP2-GFP yeast 207.8 (no result: AGP1 TOR yeast)
COc1ccccc1N1CCN(CC(O)c2c(C)[nH]c3ccccc23)CC1 (stereo not given)	none
CC1=NN(c2ccccc2)C(=O)/C1=C/C=C/C=C/N(C)C	AGP1 TOR yeast inconclusive, MEP2-GFP yeast 315.9[may fluoresce violet], CIT2-GFP yeast inconclusive, RPL19A TOR yeast 38.8[may fluoresce violet]
C[C@H](CO)N1C[C@H](C)[C@@H](CN(C)CC2CCCCC2)Oc2c(NC(=O)Cc3ccccc3)cccc2C1=O	none
N=c1c(C(=O)NCc2ccc(F)cc2)cc2c(=O)n3ccccc3nc2n1CC1CCCO1 (stereo not given)	MEP2-GFP yeast 256[may fluoresce violet], CIT2-GFP yeast inconclusive (no result: AGP1 TOR yeast)
CCOC(=O)/C=C1\SCC(=O)N1Cc1nnc(-c2ccccc2Br)o1	MEP2-GFP yeast 288.7 (no result: RPL19A TOR yeast)
Cc1cc(S(=O)(=O)c2ccc([N+](=O)[O-])cn2)ccc1Br	none
CC(C)c1ccc(C2C3CSCC=C3C(C#N)=C(N)C2(C#N)C#N)cc1 (stereo not given)	LAP4-GFP MLPCN 170
CC1CCN(c2ccccc2NC(=S)NC(=O)C(C)(C)C)CC1	none
CCOc1cc2c(C#N)c(N3CCOCC3)nc(N)c2c(N)n1	none (no result: AGP1 TOR yeast)
CC(Oc1ccc(F)cc1)C(=O)Nc1cc(S(=O)(=O)N2CCCCC2)ccc1N1CCOCC1 (stereo not given)	none
O=Cc1cn(-c2ccccc2)nc1-c1ccccc1	none
COc1cc2cc(CN(C(=O)Nc3ccccc3)C3CCCC3)c(=O)[nH]c2cc1OC	AGP1 TOR yeast inconclusive, MEP2-GFP yeast 379[may fluoresce violet], CIT2-GFP yeast inconclusive, RPL19A TOR yeast 38[may fluoresce violet]
COc1cccc(OCC(=O)N2CCCc3ccccc32)c1	MEP2-GFP yeast 222
CC1(C)CC(=O)C([N+](=O)[O-])=C(NCCCC(=O)O)C1	AGP1 TOR yeast inconclusive, MEP2-GFP yeast 709[may fluoresce violet], CIT2-GFP yeast inconclusive, RPL19A TOR yeast 26[may fluoresce violet]
O=C(COC(=O)C1CC1)Nc1ccccc1Sc1ccccc1	none
Cc1ccc(CN2CC(C(=O)N3CCN(c4ccccc4Cl)CC3)CC2=O)cc1 (stereo not given)	none
Oc1c(Br)cc(Br)cc1C=Nc1ccc2c(c1)OCCO2	none
CC1=C(CC[C@@H](C)CO)OC2CC3C4CCC5CC(O)CCC5(C)C4CC(=O)C3(C)C12 (stereo not given in full)	none
N#Cc1c(N)nc(SCc2ccccc2)c(C#N)c1-c1ccco1	AGP1 TOR yeast inconclusive, LAP4-GFP MLPCN inconclusive, MEP2-GFP yeast inconclusive, CIT2-GFP yeast inconclusive, RPL19A TOR yeast 17[may fluoresce violet]
O=C(CN1CCN(c2ccc(O)cc2)CC1)Nc1ccc2c(c1)OCCCO2	none
COc1ccc(C(=O)NC2CC2)cc1OC1CCN(Cc2ccc(F)cc2Cl)CC1	none
COc1ccc(/C=N/NC(=O)c2cc3c(ccc4ccccc43)o2)cc1OC	none
CCOc1cc(/C=C2\C(=N)N3N=C(S(=O)(=O)CC)SC3=NC2=O)ccc1OC(=O)c1ccco1	RPL19A TOR yeast 47.3
CCOc1cc(/C=C2/C(=N)N3C(=NC2=O)SN=C3S(C)(=O)=O)ccc1OS(=O)(=O)c1ccccc1	AGP1 TOR yeast inconclusive, CIT2-GFP yeast inconclusive, RPL19A TOR yeast 13.1[may fluoresce violet]
O=c1cnnc(SCc2ccc([N+](=O)[O-])cc2)[nH]1	CIT2-GFP yeast 174
CC(=O)OC1C(OC(C)=O)N(C(C)=O)C(=O)N1C(C)=O (stereo not given)	AGP1 TOR yeast inconclusive, MEP2-GFP yeast 200[may fluoresce violet], CIT2-GFP yeast inconclusive, RPL19A TOR yeast 19[may fluoresce violet]
Cn1c(SCC(=O)NNC(=O)c2ccccc2Br)nnc1C(F)(F)F	none
CCN(CC)c1ccc(/C=C2\SC(=O)N(C(C)C)C2=O)o1	LAP4-GFP MLPCN 256
Cc1ccc(C(=O)OCC(=O)Nc2ccccc2Sc2ccccc2)cc1C	MEP2-GFP yeast 176
O=c1c(-c2cccc([N+](=O)[O-])c2)[n+]([O-])c2ccccc2n1O	none
Cc1cccn2c(=O)c3cc(C(=O)NCc4ccco4)c(=N)n(CCOCCO)c3nc12	AGP1 TOR yeast inconclusive, MEP2-GFP yeast 239[may fluoresce violet], CIT2-GFP yeast inconclusive, RPL19A TOR yeast 35[may fluoresce violet]
CCOc1ncccc1C(=O)OCCN1C(=O)c2ccccc2C1=O	MEP2-GFP yeast 495[may fluoresce violet], CIT2-GFP yeast inconclusive, RPL19A TOR yeast 29[may fluoresce violet] (no result: AGP1 TOR yeast)
CCOC(=O)c1ccc(N2CCOCC2)c(NS(=O)(=O)c2ccc(F)cc2)c1	CIT2-GFP yeast 167.5[may fluoresce green]

Screening data deposited in PubChem BioAssay by NMMLSC.
